Assay results reported in PubChem BioAssay (NCATS).
Records with an inconclusive call do not appear. Unless noted, calls come from the whole dose curve; as a rule, active = well fitted curve in either direction with a large enough effect (not every such curve was filed as active); inconclusive = small, poorly fitted or top-dose-only effect, or another doubt; inactive = flat fitted curve, though single readings scatter.

Columns and labels:
[1] = AP1 Signaling Pathway (AID 357); conditions: ME-180 AP-1-bla reporter, EGF-induced, beta-lactamase ratio, 5 h; at 17.2 µM (top of the series) unless noted;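 note: ME-180 reporter cells stimulated with EGF at its EC50 level; % is set by controls: 0 for no effect and ±100 for the full control effect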
How it was run: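 First, ME-180 AP-1-bla cells were cultured overnight at 37 °C in low-serum Opti-MEM. Next, titrated compounds with EC50 EGF were incubated 5 hours. Finally, CCF4 was added for 2.5 hours and the 460/530 nm ratio recorded.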

[2] = Stat Signaling Pathway (AID 446); conditions: ME-180 SIE beta-lactamase reporter, IL-6 stimulated, 5 h; at 17.2 µM (top of the series) unless noted;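 note: ME-180 cervical cancer cells given 40 pM IL-6 alongside compound; SIE-controlled beta-lactamase reporter measured as 460/530 nm FRET emission ratio; % is set by controls: 0 for no effect and ±100 for the full control effect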
How it was run: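 Screening format detects activators and inhibitors alike: ME-180 SIE-bla cells stimulated at 40 pM IL-6 for 5 hrs with compound, then dual-emission beta-lactamase read at 405 nm excitation.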

[3] = target: Glucocorticoid receptor (Homo sapiens) (UniProt P04150); assay: GR-GFP Redistribution (AID 450;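 active = compounds whose dose series gives a full or clear partial fitted curve of increased nuclear translocation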; note: potency is the fitted concentration of half-maximal effect)
Chain of Glucocorticoid receptor (Homo sapiens) (P04150 whole entry, looked up): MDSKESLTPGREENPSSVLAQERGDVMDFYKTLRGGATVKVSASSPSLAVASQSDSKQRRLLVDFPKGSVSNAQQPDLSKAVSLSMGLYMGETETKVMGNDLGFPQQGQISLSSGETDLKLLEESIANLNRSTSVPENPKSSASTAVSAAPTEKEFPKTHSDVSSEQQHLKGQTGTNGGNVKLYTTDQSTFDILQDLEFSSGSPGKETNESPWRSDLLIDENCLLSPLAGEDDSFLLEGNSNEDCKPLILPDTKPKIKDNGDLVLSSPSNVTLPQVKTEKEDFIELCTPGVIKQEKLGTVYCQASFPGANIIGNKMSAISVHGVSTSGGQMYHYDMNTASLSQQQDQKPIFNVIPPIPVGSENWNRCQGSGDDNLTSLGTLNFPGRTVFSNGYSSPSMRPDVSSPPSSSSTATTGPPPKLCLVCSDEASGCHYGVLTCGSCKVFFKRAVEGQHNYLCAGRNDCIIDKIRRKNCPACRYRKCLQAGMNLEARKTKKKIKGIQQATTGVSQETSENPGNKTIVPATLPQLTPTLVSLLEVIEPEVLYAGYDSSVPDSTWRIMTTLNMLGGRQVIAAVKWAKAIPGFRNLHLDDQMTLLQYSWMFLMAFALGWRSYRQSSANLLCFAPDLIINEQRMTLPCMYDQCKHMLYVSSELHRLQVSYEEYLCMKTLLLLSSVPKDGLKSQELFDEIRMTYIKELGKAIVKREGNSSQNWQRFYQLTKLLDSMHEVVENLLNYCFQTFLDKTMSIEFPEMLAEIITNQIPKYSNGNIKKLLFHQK

CCOC(=O)c1c(SC)nc(SC)c2c1CCC2
inactive: activity change, negative = inhibition [1] -12.6% | activity, negative = inhibition [2] -4.26% | Potency [3] > 20.6 µM

CCCCCC(=O)N1CC2(C)CN(C(=O)CCCCC)CC(C)(C1)C2=O
inactive: activity change, negative = inhibition [1] 4.08% | activity, negative = inhibition [2] 5.3% | Potency [3] > 20.6 µM

COc1cc(/C=N/O)ccc1OCc1ccc(C(=O)O)cc1
inactive: activity change, negative = inhibition [1] -13.9% | activity, negative = inhibition [2] -11.7% | Potency [3] > 20.6 µM
